In the library only some 5.1% were active in any assay of this set; here they are far more common.
RAM network inh = inhibitors of the yeast RAM network, primary screen, dse1pr::URA3 reporter, 5-FOA selection; 190,000 tested, 1.8% active; AID 868, 2007; S. cerevisiae dse1pr::URA3 reporter, 5-FOA growth OD615, 2 d; analog-sensitive cbk1-as2 kinase mutant strain; inhibition, % at 50 µM;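 active means inhibition above a set limit, 3 SD over mean compound inhibition, cut at about 8.4% in these data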;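 further: 0% = DMSO-only wells with no growth and 100% = 10 µM 1-NA-PP1 full growth; inhibition rescues growth on 5-FOA so higher OD means more RAM inhibition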
S1P4 antagonist = S1P4 receptor antagonists, primary screen, cell-based. 220,000 tested, 0.26% active. Sphingosine 1-phosphate receptor 4 (Homo sapiens), O95977. S1P4-expressing cells, antagonist mode, reporter read-out. inhibition, % at 4.98 µM; in the data active means inhibition above about 29%;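 further: 0% = wells stimulated with agonist and 100% = vehicle wells without agonist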
S1P4 ag = S1P4 receptor agonists, primary screen, cell-based. Sphingosine 1-phosphate receptor 4 (Homo sapiens), O95977. S1P4-expressing cell line, agonist reporter assay. activation, % at 4.98 µM. 220,000 tested, 0.35% active; in the data active means activation above about 11%;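 further: 0% = DMSO vehicle and 100% = reference agonist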
KCC2 mod = KCC2 cotransporter modulators, thallium flux, primary screen, cell-based, HEK293 KCC2, FluoZin-2 fluorescence, MLSMR. Solute carrier family 12 member 5 (Homo sapiens), Q9H2X9. KCC2 cells, thallium flux FluoZin-2 fluorescence. B-score of Tl+ flux slope (higher = more flux/activation; lower = inhibition) at 10 µM. 190,000 tested, 2.2% active;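 active means thallium flux slope and its plate-corrected score both differing from the plate sample mean at a set confidence after two filtering rounds, in either direction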;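 further: slope of fluorescence scaled to starting intensity during 10 to 20 s after thallium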
Target sequence (Q9H2X9 whole entry, looked up): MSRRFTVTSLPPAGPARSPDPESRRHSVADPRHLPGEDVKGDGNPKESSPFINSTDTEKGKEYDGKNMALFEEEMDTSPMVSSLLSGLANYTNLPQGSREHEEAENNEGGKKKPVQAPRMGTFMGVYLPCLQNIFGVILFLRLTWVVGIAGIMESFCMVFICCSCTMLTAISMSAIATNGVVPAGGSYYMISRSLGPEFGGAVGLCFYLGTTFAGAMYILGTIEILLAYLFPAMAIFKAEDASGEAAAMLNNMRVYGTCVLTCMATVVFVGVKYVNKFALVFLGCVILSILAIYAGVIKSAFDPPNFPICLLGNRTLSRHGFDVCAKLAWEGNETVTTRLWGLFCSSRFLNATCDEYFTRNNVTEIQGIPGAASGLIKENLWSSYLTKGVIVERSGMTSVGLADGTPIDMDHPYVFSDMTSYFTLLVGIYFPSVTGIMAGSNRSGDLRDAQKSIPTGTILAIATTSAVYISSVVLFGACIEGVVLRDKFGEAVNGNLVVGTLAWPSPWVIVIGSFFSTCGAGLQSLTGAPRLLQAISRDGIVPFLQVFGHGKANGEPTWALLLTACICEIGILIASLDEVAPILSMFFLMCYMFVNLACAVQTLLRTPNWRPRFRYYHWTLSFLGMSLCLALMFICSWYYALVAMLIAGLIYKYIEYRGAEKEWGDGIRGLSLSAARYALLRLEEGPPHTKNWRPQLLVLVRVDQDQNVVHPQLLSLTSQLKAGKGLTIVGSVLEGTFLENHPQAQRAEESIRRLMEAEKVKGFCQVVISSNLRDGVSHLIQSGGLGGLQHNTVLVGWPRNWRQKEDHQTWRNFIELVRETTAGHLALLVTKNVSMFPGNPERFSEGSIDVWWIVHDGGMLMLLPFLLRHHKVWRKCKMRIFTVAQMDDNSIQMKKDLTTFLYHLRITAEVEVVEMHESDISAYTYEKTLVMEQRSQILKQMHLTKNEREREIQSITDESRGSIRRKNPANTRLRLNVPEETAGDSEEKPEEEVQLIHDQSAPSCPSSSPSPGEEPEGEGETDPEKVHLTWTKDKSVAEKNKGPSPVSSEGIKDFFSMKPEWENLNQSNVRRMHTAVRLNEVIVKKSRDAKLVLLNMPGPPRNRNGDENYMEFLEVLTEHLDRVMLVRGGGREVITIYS
ROMK mod = ROMK potassium channel modulators, primary screen, cell-based, thallium flux, MLSMR library | Tet-inducible ROMK, thallium flux fluorescence; actives lie on both sides | 130,000 tested, 2% active | ATP-sensitive inward rectifier potassium channel 1 (Homo sapiens), P48048 | B-score at 10 µM;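 active means signal ratio slope over the read window, or its plate-corrected B-score, at least 3 SD from the plate mean, either direction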;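 further: B-score of the F/F0 ratio slope over 7 to 12 s after thallium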
S1P3 antag = S1P3 receptor antagonists, primary screen, cell-based; inhibition, % at 4.98 µM; 170,000 tested, 0.27% active; CHO S1P3 NFAT-BLA reporter, FRET fluorescence, antagonist mode;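 active means inhibition above the plate cutoff, the mean inhibition of test wells on that plate plus 3 SD, cut at about 28% in these data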;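 further: cells challenged with S1P at its EC80 of 0.8 µM; blue over green emission ratio from cleaved BLA substrate after 4 h stimulation; 0% = S1P-stimulated wells and 100% = unstimulated DMSO-only wells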
The depositor's hits bear a star; i = inactive; . = no result given.

SMILES	RAM network inh	S1P4 antagonist	S1P4 ag	KCC2 mod	ROMK mod	S1P3 antag
O=C(Nc1ccc(F)cc1F)c1cc(=O)n(-c2ccccc2)c(=O)[nH]1	5	7	1	-0.62	0.9	-1
Cc1cccc(CS(=O)(=O)Cc2ccc(C(=O)NCc3cccs3)o2)c1	5	0	-1	-0.64	0.0027	-1
COc1ccc(NC(=O)CC(CC(=O)O)c2cc(OC)c(OC)c(OC)c2)cc1 (centres undefined)	.	6	0	0.032	.	3
CCOC(=O)CN(C(=O)CSc1nnc2c(n1)[nH]c1c(C)cc(C)cc12)c1ccccc1	8.9*	-14	2	-0.49	-0.67	.
Cc1nc(N(C)C)c2sc(=S)n(C)c2n1	2	-6	1	0.67	.	96*
COc1ccc(N2CCN(C(=S)Nc3ccc(C)cc3)CC2)cc1	3	-14	0	1.1	-0.35	3
O=C(NCCc1ccc(F)cc1)c1cc(-c2ccncc2)nc2ccccc12	.	20	0	-0.15	.	-3
CCOC(=O)C1(Cc2cccc(F)c2)CCN(C(=O)c2cnccn2)CC1	-1	-1	0	0.52	0.28	-2
O=[N+]([O-])c1ccc(N2CCN(C(=S)NCc3ccc(Cl)cc3)CC2)cc1	9.3*	-10	-1	-1	0.17	23
CC1(C)CC(=O)c2c(Cc3ccccc3)n[nH]c2C1	2	-3	1	-0.48	.	22
Cc1ccc(Cl)c(OC(=O)c2nn(C(C)C)c(=O)c3ccccc23)c1	10*	-260	0	0.47	0.42	-23
CCN(CC)C(=O)c1sc2c(c1C)c(=O)n(-c1ccc(C)c(C)c1)c(=O)n2CC(=O)NCC1CCCO1 (centres undefined)	2	0	-3	0.92	-0.29	-9
CCOC(=O)c1c(C)[nH]c(C)c1C(=O)COC(=O)c1ccc(S(=O)(=O)N(CC)CC)cc1	8.7*	-18	0	-0.22	.	.
CCOc1ccc2nc(/N=C/c3c(C)[nH]n(-c4ccccc4)c3=O)sc2c1	2	-7	1	77*	2.6*	-3
COc1ccc(/C=C/C(=O)CC(O)(c2ccccc2)C(F)(F)F)cc1 (centres undefined)	2	11	0	0.088	.	.
Cc1cc(C)c2[nH]c(=S)cc(C)c2c1	0	6	-1	31*	2.2	.
CCOc1ccc(C2=C(C=Nc3c(C)n(C)n(-c4ccccc4)c3=O)C(c3ccc(F)cc3)c3ccccc3O2)cc1 (centres undefined)	8.5*	-14	0	0.13	0.75	.
CCOC(=O)CSc1cccc2cccnc12	0	-6	0	15*	.	-3
Cc1cc(C)cc(C(=O)NCC(=O)OCC(=O)NCc2ccco2)c1	1	-5	-1	-0.9	0.04	-14
Clc1ccccc1CSc1cc2c(nn1)-c1ccccc1CC2	10*	-4	2	-0.37	.	.
Fc1ccccc1N=C1NN=C(c2ccccc2)CS1	2	9	-3	-0.97	-1.3	-14
CCOc1cc(/C=N/NC(=O)CCn2nc(C)cc2C)ccc1O	.	-21	2	2.1	.	-9
COCCCN1C(=O)CS/C1=N\S(=O)(=O)c1ccccc1	.	-12	0	0.21	.	-13
Cc1ccc(/C=N/Nc2nc(Cl)c(Cl)cc2Cl)s1	1	-10	0	7.6*	.	.
CCOc1ccc(N2C(=O)CC(Sc3nc(-c4cccs4)cc(C(F)(F)F)c3C#N)C2=O)cc1 (centres undefined)	11*	12	0	-0.32	.	.
FC(F)(F)c1cccc(CNc2ncccc2-c2nc3cc(Cl)ccc3o2)c1	8.5*	9	2	.	0.58	.
Cc1ccc(-c2nn(-c3ccccc3)cc2NC(=O)CCl)cc1	0	-2	-1	0.43	0.0024	-3
COc1ccc(CC(=O)Nc2cc(C)ccc2O)cc1OC	.	-8	0	0.14	.	4
O=[N+]([O-])c1ccc(COc2cccc(CNc3ccc(F)cc3)c2)cc1	9.9*	-1	-2	-0.02	.	4
Cc1ccc(CNC(=O)CCNC(=O)c2ccco2)cc1	0	-13	0	0.053	.	.
